# “And” between values parts separate entries of the source, which are not always exact repeats. Identical values can stand only once. Records with an inconclusive call do not appear. Entries that show only a call come without a potency. Values without a mark were called inactive. The source made the active and inactive calls. The call rests on the fitted dose curve; in most records, active means well fitted curve in the direction sought with a large enough effect; inconclusive means small, poorly fitted or top-dose-only effect, or another doubt; inactive means no such curve, though single readings can be large; an effect the other way counts as inactive or inconclusive.
# How the values were obtained:
# CRL-7250 [1] = experiment: Cytotoxic Profiling of Annotated Libraries Using Quantitative High-Throughput Screening (AID 1296008); details: Five cell lines viability, CellTiter-Glo ATP luminescence, 48-72 h; max response: hits give low values; further: nearly all actives have a fitted effect of over 60% in size; further: potency means the concentration at half of the fitted maximal effect
# Procedure, shortened: (§1)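 Cells exposed to compounds for 48 or 72 hr at 37 degrees Celsius. Viability read as ATP-coupled luminescence with CellTiter-Glo after 10 min at room temperature.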
# HEK293 = experiment: as above; details: Five cell lines viability, CellTiter-Glo ATP luminescence, 48-72 h; max response: hits give low values
# Procedure, shortened: as §1
# HaCat [2] = experiment: as above; details: Five cell lines viability, CellTiter-Glo ATP luminescence, 48-72 h; max response: hits give low values
# Procedure, shortened: as §1
# KB-3-1 = experiment: as above; details: Five cell lines viability, CellTiter-Glo ATP luminescence, 48-72 h; max response: hits give low values
# Procedure, shortened: as §1
# NIH3T3 [3] = experiment: as above; details: Five cell lines viability, CellTiter-Glo ATP luminescence, 48-72 h; max response: hits give low values
# Procedure, shortened: as §1
# HACAT [4] = experiment: qHTS assay to identify novel small-molecules to repurpose for Merkel cell carcinoma treatment (AID 1296009); details: MCC and control cell lines, CellTiter-Glo viability, 72 h; at 44.8 µM (top of the series) unless noted; further: nearly all actives have a fitted effect of over 60% in size; further: potency means the concentration at half of the fitted maximal effect
# Procedure, shortened: (§2)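 Dose-response viability screen; 72 hr exposure at 37 degree celsius; CellTiter-Glo added, 10 min room temperature, luminescence read; RLUs scaled between no-cell and DMSO wells.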
# HEK293T = experiment: as above; details: MCC and control cell lines, CellTiter-Glo viability, 72 h; at 44.8 µM (top of the series)
# Procedure, shortened: as §2
# MCC-13 = experiment: as above; details: MCC and control cell lines, CellTiter-Glo viability, 72 h; series mostly up to 46 µM
# Procedure, shortened: as §2
# MCC-26 = experiment: as above; details: MCC and control cell lines, CellTiter-Glo viability, 72 h; series mostly up to 46 µM
# Procedure, shortened: as §2
# MKL-1 = experiment: as above; details: MCC and control cell lines, CellTiter-Glo viability, 72 h; series mostly up to 46 µM
# Procedure, shortened: as §2
# MKL-2 = experiment: as above; details: MCC and control cell lines, CellTiter-Glo viability, 72 h; series mostly up to 46 µM
# Procedure, shortened: as §2
# UISO = experiment: as above; details: MCC and control cell lines, CellTiter-Glo viability, 72 h; series mostly up to 46 µM
# Procedure, shortened: as §2
# WaGa = experiment: as above; details: MCC and control cell lines, CellTiter-Glo viability, 72 h; series mostly up to 46 µM
# Procedure, shortened: as §2
# C33A = experiment: Primary qHTS to identify gynecologic anti-cancer compounds using libraries of approved drugs and bioactive compounds (AID 1345084); details: Gynecologic cancer cell panel viability, ATPlite luminescence, 48 h; series mostly up to 57.5 µM; further: nearly all actives have a fitted effect of over 55% in size
# Procedure, shortened: (§3)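 ATP-based viability (ATPlite), 1,000 cells/well, 16 h pre-incubation, 48 h compound at 37 C, 5% CO2, 15 min RT before read.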
# CAOV3 = experiment: as above; details: Gynecologic cancer cell panel viability, ATPlite luminescence, 48 h; series mostly up to 57.5 µM
# Procedure, shortened: as §3
# CASKI = experiment: as above; details: Gynecologic cancer cell panel viability, ATPlite luminescence, 48 h; series mostly up to 57.5 µM
# Procedure, shortened: as §3
# TAB165 = experiment: qHTS profiling for inhibitors of Plasmodium falciparum proliferation (AID 504749); further: nearly all actives have a fitted effect of over 60% in size; further: potency means the concentration at half of the fitted maximal effect; details: P. falciparum in erythrocytes, SYBR Green DNA, 72 h; series mostly up to 28.7 µM
# Procedure, shortened: (§4)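 Each compound contacts P. falciparum-infected red blood cells for 72 h at 37 C; lysis buffer (Tris, EDTA, saponin, Triton X, SYBR Green I) is added and fluorescence measured next morning; values normalized to controls.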
# CRL-7250 [5] = experiment: qHTS assay to identify novel small-molecules to repurpose for Merkel cell carcinoma treatment (AID 1296009); details: MCC and control cell lines, CellTiter-Glo viability, 72 h; series mostly up to 44.8 µM; further: nearly all actives have a fitted effect of over 60% in size; further: potency means the concentration at half of the fitted maximal effect
# Procedure, shortened: as §2
# NIH3T3 [6] = experiment: as above; details: MCC and control cell lines, CellTiter-Glo viability, 72 h; at 44.8 µM (top of the series) unless noted
# Procedure, shortened: as §2
# W2 = experiment: qHTS profiling for inhibitors of Plasmodium falciparum proliferation (AID 504749); further: nearly all actives have a fitted effect of over 60% in size; further: potency means the concentration at half of the fitted maximal effect; details: P. falciparum in erythrocytes, SYBR Green DNA, 72 h; series mostly up to 28.7 µM
# Procedure, shortened: as §4
compound,measurement,setting,value
N[C@@H](Cc1ccc(Oc2cc(I)c(O)c(I)c2)c(I)c1)C(=O)O,max response,CRL-7250 [1],-1.97%
same,outcome,HEK293,inactive
same,outcome,HaCat [2],inactive
same,max response,KB-3-1,6.84%
same,max response,NIH3T3 [3],-1.92%
same,outcome,HACAT [4],inactive
same,outcome,HEK293T,inactive
same,Potency,MCC-13,inactive
same,Potency,MCC-26,inactive
same,Potency,MKL-1,inactive
same,Potency,MKL-2,inactive
same,Potency,UISO,inactive
same,Potency,WaGa,inactive
same,Potency,C33A,inactive
same,Potency,CAOV3,inactive
same,Potency,CASKI,inactive
CC1NCCOC1c1ccccc1 (centres undefined),Potency,TAB165,inactive
same,max response,CRL-7250 [1],1.98%
same,outcome,HEK293,inactive
same,outcome,HaCat [2],inactive
same,max response,KB-3-1,-11.6%
same,max response,NIH3T3 [3],1.83%
same,outcome,HACAT [4],inactive
same,outcome,HEK293T,inactive
same,Potency,MCC-13,inactive
same,Potency,MKL-1,inactive
same,Potency,MKL-2,inactive
same,Potency,UISO,inactive
same,Potency,WaGa,inactive
same,Potency,C33A,inactive
same,Potency,CASKI,inactive
Cc1cc(SCc2sc(-c3ccc(C(F)(F)F)c(F)c3)nc2C)ccc1OCC(=O)O,outcome,CRL-7250 [1],inactive
same,outcome,HaCat [2],inactive
same,max response,KB-3-1,-0.392%
same,outcome,KB-3-1,inactive
same,max response,NIH3T3 [3],3.63%
same,outcome,NIH3T3 [3],inactive
same,outcome,CRL-7250 [5],inactive
same,outcome,HACAT [4],inactive
same,outcome,HEK293T,inactive
same,Potency,MCC-13,inactive
same,Potency,MCC-26,inactive
same,Potency,MKL-1,inactive
same,Potency,MKL-2,inactive
same,outcome,NIH3T3 [6],inactive
same,Potency,UISO,inactive
same,Potency,WaGa,inactive
same,Potency,C33A,inactive
same,Potency,CAOV3,inactive
same,Potency,CASKI,inactive
CCC(=O)C(CC(C)N(C)C)(c1ccccc1)c1ccccc1 (centres undefined),max response,CRL-7250 [1],-4.65%
same,Potency,HEK293,30.9 µM (active)
same,outcome,HaCat [2],inactive
same,max response,KB-3-1,-25%
same,max response,NIH3T3 [3],-1.89%
same,outcome,HACAT [4],inactive [at 92 µM]
same,Potency,MCC-13,inactive
same,Potency,C33A,inactive
CCCC(C)(COC(N)=O)COC(=O)NC(C)C (centres undefined),Potency,TAB165,inactive
same,Potency,W2,inactive
same,outcome,CRL-7250 [1],inactive
same,max response,HaCat [2],-8.86% and 1.84%
same,max response,KB-3-1,-16.5%
same,outcome,KB-3-1,inactive
same,max response,NIH3T3 [3],-10.4%
same,outcome,NIH3T3 [3],inactive
same,outcome,CRL-7250 [5],inactive
same,outcome,HEK293T,inactive
same,Potency,MCC-13,inactive
same,Potency,MCC-26,inactive
same,Potency,MKL-1,inactive
same,Potency,MKL-2,inactive
same,outcome,NIH3T3 [6],inactive
same,Potency,UISO,inactive
same,Potency,WaGa,inactive
same,Potency,C33A,inactive
same,Potency,CAOV3,inactive
same,Potency,CASKI,inactive
CCOP(=S)(OCC)Oc1cc(C)nc(C(C)C)n1,Potency,TAB165,inactive
same,Potency,W2,inactive
same,max response,CRL-7250 [1],1.07%
same,outcome,HEK293,inactive
same,max response,HaCat [2],0.572%
same,max response,KB-3-1,7.03%
same,max response,NIH3T3 [3],-12%
same,outcome,HEK293T,inactive
same,Potency,MCC-13,inactive
same,Potency,MCC-26,inactive
same,Potency,MKL-1,inactive
same,Potency,MKL-2,inactive
same,Potency,UISO,inactive
same,Potency,WaGa,inactive
same,Potency,C33A,inactive
same,Potency,CAOV3,inactive
same,Potency,CASKI,inactive
CC(C)=CCOc1c2occc2cc2ccc(=O)oc12,max response,CRL-7250 [1],-11.3%
same,outcome,HaCat [2],inactive
same,max response,KB-3-1,-18.5%
same,max response,NIH3T3 [3],-0.907%
same,outcome,HACAT [4],inactive
same,Potency,MCC-13,inactive
same,Potency,MKL-1,inactive
same,Potency,MKL-2,inactive
same,Potency,UISO,inactive
same,Potency,WaGa,inactive
same,Potency,C33A,inactive
same,Potency,CAOV3,inactive
same,Potency,CASKI,inactive
O=c1oc2ccccc2c(O)c1C(CC(O)c1ccc(-c2ccc(Br)cc2)cc1)c1ccccc1 (centres undefined),max response,CRL-7250 [1],0.6%
same,outcome,HEK293,inactive
same,max response,HaCat [2],4.03%
same,max response,KB-3-1,0.095%
same,max response,NIH3T3 [3],0.0262%
same,outcome,HEK293T,inactive
same,Potency,MCC-13,inactive
same,Potency,MKL-1,inactive
same,Potency,MKL-2,inactive
same,Potency,UISO,inactive
same,Potency,WaGa,inactive
same,Potency,C33A,inactive
same,Potency,CAOV3,inactive
same,Potency,CASKI,inactive
CC(C)NCC(O)c1ccccc1Cl (centres undefined),Potency,W2,3.38 µM (active)
same,outcome,CRL-7250 [1],inactive
same,max response,HaCat [2],-6.64%
same,max response,KB-3-1,-12%
same,max response,NIH3T3 [3],-1.73%
same,outcome,CRL-7250 [5],inactive
same,outcome,HEK293T,inactive
same,Potency,MCC-13,inactive
same,Potency,MKL-1,inactive
same,Potency,MKL-2,inactive
same,Potency,UISO,inactive
same,Potency,WaGa,inactive
same,Potency,C33A,inactive
same,Potency,CAOV3,inactive
same,Potency,CASKI,inactive
CN(C)CCc1ccc(O)cc1,Potency,TAB165,inactive
same,Potency,W2,inactive
same,max response,CRL-7250 [1],-1.07% and -0.797%
same,max response,HaCat [2],3.93%
same,outcome,HaCat [2],inactive
same,max response,KB-3-1,-1.4% and 4.63%
same,max response,NIH3T3 [3],-1.51% and -2.46%
same,outcome,HACAT [4],inactive
same,outcome,HEK293T,inactive
same,Potency,MCC-13,inactive
same,Potency,MKL-1,inactive
same,Potency,MKL-2,inactive
same,Potency,UISO,inactive
same,Potency,WaGa,inactive
same,Potency,C33A,inactive
same,Potency,CAOV3,inactive
same,Potency,CASKI,inactive
O=[N+]([O-])c1cc([As](=O)(O)O)ccc1O,Potency,TAB165,3.55 µM (active)
same,Potency,W2,2.56 µM (active)
same,max response,CRL-7250 [1],-0.161%
same,outcome,HEK293,inactive
same,max response,HaCat [2],-8.07%
same,max response,KB-3-1,-14.1%
same,outcome,NIH3T3 [3],inactive
same,outcome,HEK293T,inactive
same,Potency,MCC-13,inactive
same,Potency,MCC-26,inactive
same,Potency,MKL-1,inactive
same,outcome,NIH3T3 [6],inactive
same,Potency,UISO,inactive
same,Potency,WaGa,inactive
same,Potency,C33A,inactive
same,Potency,CAOV3,inactive
same,Potency,CASKI,inactive
Fc1ccc(C(OCCN2CCN(CCCc3ccccc3)CC2)c2ccc(F)cc2)cc1,Potency,TAB165,4.47 µM (active)
same,Potency,W2,4.26 µM (active)
same,Potency,CRL-7250 [1],13.2 µM (active)
same,Potency,HEK293,18.7 µM (active) and 21.1 µM (active)
same,Potency,KB-3-1,23.1 µM (active)
same,Potency,MCC-26,inactive
same,Potency,MKL-1,9.44 µM (active)
same,Potency,MKL-2,23.5 µM (active) and 4.73 µM (active)
same,Potency,UISO,23.7 µM (active)
same,Potency,WaGa,8.41 µM (active)
Cc1cccc(C)c1NC(=O)CN1CCCC1=O,max response,CRL-7250 [1],0.285% and 2.07%
same,max response,HaCat [2],3.48% and 0.767%
same,max response,KB-3-1,-16.8% and -6.89%
same,max response,NIH3T3 [3],1.47% and -1.95%
same,outcome,HEK293T,inactive
same,Potency,MCC-13,inactive
same,Potency,MKL-1,inactive
same,Potency,MKL-2,inactive
same,Potency,UISO,inactive
same,Potency,WaGa,inactive
same,Potency,C33A,inactive
same,Potency,CAOV3,inactive
same,Potency,CASKI,inactive
